Hits are enriched below; roughly 2.4% of the tested compounds scored in any of these assays.
Pf Dd2 inh = blocks growth of Plasmodium falciparum Dd2 parasites; P. falciparum Dd2 growth, SYBR Green, 72 h; hits give low values; activity change, % at 10 µM; actives 2.3% (n = 94,000); in the data active = activity change below about -80%; inconclusive = no clear call, values can overlap the other calls
C diff HTS = inhibitors of Clostridium difficile growth | actives 0.25% (n = 86,000) | Clostridium difficile clinical isolate growth, OD600, 24 h; hits give low values | growth activity, negative = inhibition, % at 16 µg/mL (by protocol);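 active = mean growth activity at or below -80% and every replicate also at or below -80%; inconclusive = mean at or below -80% but some replicate above -80%; inactive = mean growth activity above -80%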;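 note: 0% = DMSO wells and -100% = levofloxacin 16 µg/mL wells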
An asterisk follows results filed as active; ? = inconclusive; / = no result shown; ! = not confirmed by another sample.

SMILES	Pf Dd2 inh	C diff HTS
COc1ccc2c3c(n(C)c2c1)[C@@H](CO)NCC31CN(Cc2ccc(-c3ccccn3)cc2)C1	-89*	10
C[C@H](CO)N1C[C@H](C)[C@@H](CN(C)S(=O)(=O)c2ccc(Cl)cc2)OCCCC[C@H](C)Oc2ccc(NC(=O)c3ccccc3)cc2C1=O	-36	7
COc1ccc(S(=O)(=O)N2C[C@@H](O)COC[C@H]3O[C@H](CC(=O)NCCN4CCCCC4)CC[C@@H]32)cc1	13	-1
C[C@@H]1CN([C@H](C)CO)C(=O)c2cc(NC(=O)Nc3ccc4c(c3)OCO4)ccc2O[C@@H](C)CCCCO[C@H]1CN(C)S(=O)(=O)c1ccc(Cl)cc1	-76	1
C[C@@H]1CN([C@H](C)CO)C(=O)c2cc(NC(=O)Nc3ccc(F)cc3)ccc2O[C@@H](C)CCCCO[C@@H]1CN(C)S(=O)(=O)c1cccs1	-84*	-5
C[C@H](CO)N1C[C@H](C)[C@H](CN(C)S(=O)(=O)c2cccs2)OCCCC[C@H](C)Oc2ccc(NC(=O)Nc3ccc(C(F)(F)F)cc3)cc2C1=O	-28	-4
C[C@@H]1CN([C@@H](C)CO)C(=O)c2cc(C#CCN(C)C)cnc2O[C@H]1CN(C)Cc1ccccc1F	-27	0
C[C@@H]1CCCCO[C@@H](CN(C)S(=O)(=O)c2cn(C)cn2)[C@H](C)CN([C@H](C)CO)C(=O)c2cc(NC(=O)Nc3cccc4ccccc34)ccc2O1	-52	11
N#C[C@@H]1[C@H](c2ccc(C#CC3CCCCC3)cc2)[C@H](CO)N1C(=O)Nc1ccc(F)cc1	-88*	-8
COc1ccc(CN(C)C[C@@H]2Oc3c(NC(=O)Nc4ccc(C(F)(F)F)cc4)cccc3C(=O)N([C@H](C)CO)C[C@@H]2C)cc1	-2	17
CC(C)NC(=O)N(C)C[C@H]1Oc2cc(C#C[C@H](C)O)ccc2S(=O)(=O)N([C@H](C)CO)C[C@H]1C	17	-6
C[C@@H]1CN([C@@H](C)CO)C(=O)Cc2cc(NC(=O)Nc3ccccc3)ccc2O[C@@H]1CN(C)Cc1ccc(C(=O)Nc2ccccc2N)cc1	-80	-6
C[C@@H]1CN([C@@H](C)CO)C(=O)c2cc(NC(=O)Nc3ccccc3)ccc2O[C@@H](C)CCCCO[C@H]1CN(C)S(=O)(=O)c1ccc(Cl)cc1	-83*	/
COCC(=O)Nc1ccc2c(c1)C(=O)N(C)[C@H]1CC[C@H](CC(=O)NC3CCCC3)O[C@H]1CO2	-3	-10
CCS(=O)(=O)N1CCC2(CC1)CN(S(=O)(=O)c1ccc(C)cc1)[C@@H](CO)c1[nH]c3cc(OC)ccc3c12	-90*	0
COc1ccc(NC(=O)N2CCC3(CC2)CN(CC2CC2)[C@H](CO)c2c3c3ccc(OC)cc3n2C)cc1	-85*	4
N#C[C@@H]1[C@H](c2ccc(C#Cc3ccc(F)cc3)cc2)[C@@H](CO)N1C(=O)Nc1ccc(F)cc1	-47	4
O=C(Nc1ccccc1F)N1CCCCN2[C@@H](CO)[C@@H](c3ccc(/C=C/c4ccccc4)cc3)[C@@H]2C1	-58	-96*
O=C(C[C@H]1C=C[C@H](NC(=O)Cc2cccnc2)[C@@H](CO)O1)Nc1ccc(-c2ccccc2)cc1	40	-6
C[C@H]1CCCCO[C@H](CN(C)C(=O)Nc2ccc(C(F)(F)F)cc2)[C@@H](C)CN([C@@H](C)CO)C(=O)c2cc(NC(=O)c3ccccc3)ccc2O1	-87*	-10
COc1ccc(NC(=O)N(C)C[C@H]2OCCCC[C@@H](C)Oc3ccc(N(C)C)cc3C(=O)N([C@@H](C)CO)C[C@H]2C)cc1	-83*	-5
CO[C@H]1CN(C)C(=O)c2ccc(NC(=O)c3ccno3)cc2OC[C@H](C)NC[C@@H]1C	6	/
COc1ccc2c3c(n(C)c2c1)[C@@H](CO)N(CC1CCOCC1)CC31CCN(C(=O)Nc2ccccc2)CC1	-83*	2
Cc1ccc(S(=O)(=O)N(C)C[C@H]2OCCCC[C@H](C)Oc3ccc(NC(=O)C4CCCCC4)cc3C(=O)N([C@H](C)CO)C[C@@H]2C)cc1	-45	/
COCC(=O)N1[C@H](CO)[C@@H](c2ccccc2-c2ccccc2)[C@@H]1C#N	2	-6
SMILES	Pf Dd2 inh	C diff HTS
N#Cc1ccc(-c2ccc(C3[C@@H]4CN(C(=O)C5CC5)C[C@H]3N4)cc2)cc1 (stereo partly drawn)	-88*!	-11
C[C@H](CO)N1C[C@H](C)[C@H](CN(C)S(=O)(=O)c2cn(C)cn2)Oc2cc(C#Cc3ccccc3)ccc2S1(=O)=O	-72	5
C[C@H]1CN([C@@H](C)CO)C(=O)Cc2cc(NC(=O)Nc3ccc4c(c3)OCO4)ccc2O[C@H]1CN(C)CC1CCCCC1	8	-19
CCC(=O)N1C[C@@H](C)[C@@H](OC)CN(C)C(=O)c2cc(NC(=O)c3ccc(F)cc3)ccc2OC[C@H]1C	-19	/
C[C@H]1CN([C@@H](C)CO)C(=O)c2cccc(NC(=O)CCCCCC(=O)Nc3ccccc3N)c2O[C@@H]1CN(C)S(=O)(=O)c1ccc(Cl)cc1	?	1
COc1ccccc1C#Cc1ccc2c(c1)O[C@@H](CN(C)Cc1cccnc1)[C@H](C)CN([C@@H](C)CO)S2(=O)=O	-83*	5
CCCNC(=O)N1CCC2(CC1)CN(Cc1cccc(F)c1)[C@H](CO)c1[nH]c3cc(OC)ccc3c12	-83*	1
C[C@@H]1CN([C@@H](C)CO)C(=O)Cc2cc(NC(=O)Cc3ccccc3)ccc2O[C@H]1CN(C)Cc1ccc(C(=O)Nc2ccccc2N)cc1	-16	10
CC(C)C#Cc1ccc2c(c1)O[C@@H](CN(C)C(=O)c1cccnc1)[C@@H](C)CN([C@H](C)CO)S2(=O)=O	-13	-1
CCCN(C)C[C@H]1OCCCC[C@H](C)Oc2ccc(NC(=O)Nc3ccc4c(c3)OCO4)cc2C(=O)N([C@@H](C)CO)C[C@@H]1C	/	1
CO[C@@H]1CN(C)C(=O)c2ccc(NC(=O)c3ccc(-c4ccccc4)cc3)cc2OC[C@@H](C)NC[C@@H]1C	-86*	53
CC(C)NC(=O)N(C)C[C@@H]1Oc2ccc(NC(=O)Nc3ccccc3)cc2C(=O)N([C@@H](C)CO)C[C@H]1C	9	-9
O=C(Nc1cc(F)ccc1F)N1CC(=O)N2[C@H](CO)[C@@H](c3ccc(C#CC4CCCCC4)cc3)[C@@H]2C1	-82*	22
CC(C)NC(=O)N(C)C[C@H]1Oc2cc(C#CCN(C)C)ccc2S(=O)(=O)N([C@@H](C)CO)C[C@@H]1C	-4	-1
C[C@@H]1CCCCO[C@H](CN(C)Cc2ccc(Cl)c(Cl)c2)[C@@H](C)CN([C@H](C)CO)C(=O)c2cc(NC(=O)C3CCCCC3)ccc2O1	-22	4

From PubChem
